Measured values from the supplement of paper PMC10849652.
The full data set covers some 8,800 targets. This sample favours those with a hit. About 0.5% of all pairs of compound and target were hits.

How the values were obtained:
Assay in all cases: log2 fold change, soluble protein after heating vs DMSO (PISA); higher = thermal stabilisation; K562 lysate, 10 uM; active = over 0.2 and 3.5 SD of the protein, either way, in both replicates (recomputed)
erlotinib = compound: C#Cc1cccc(Nc2ncnc3cc(OCCOC)c(OCCOC)cc23)c1 [erlotinib]
Procedure, shortened: (§1)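 Following dounce homogenisation of K562 pellets in PBS pH 7.4 with 1 mM MgCl2, crude extract at 1 mg/mL protein was incubated for 30 min with 10 μM compound. Aliquots were then heated for 3 min over 48°C-58°C and pooled, NP-40 was added to 0.5% at 4°C, and soluble protein was recovered as the supernatant at 21,000xg for 90 min. Channel-sum-equalised TMTpro 16plex LC-MS/MS quantified this protein. Each value, from duplicates, is a log-two fold change in thermal stability relative to solvent controls.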

[1] = compound: C/C(=N\NC(=O)C1=CC(=CC=C1)S(=O)(=O)N2CCOCC2)/C3=C(C=CC(=C3)Cl)O
Procedure, shortened: as §1

[2] = compound: C1=CC(=CC=C1C2=NC3=C(N2)C=C(C=C3)C(=O)N)OC4=CC=C(C=C4)Cl
Procedure, shortened: as §1

[3] = compound: C1=CC2=C(C=CC(=C2)/C=C\3/C(=O)NC(=NCC4=CC=CS4)S3)N=C1
Procedure, shortened: as §1

[4] = compound: C1=CC2=NC=CN=C2C=C1/C=C/3\C(=O)NC(=O)S3
Procedure, shortened: as §1

[5] = compound: C1=CC=C(C=C1)C2=NC(=C(N2)C3=CC=NC=C3)C4=CC(=C(C=C4)Cl)O
Procedure, shortened: as §1

[6] = compound: C1=CC=C2C(=C1)C3=NNC4=CC=CC(=C43)C2=O
Procedure, shortened: as §1

[7] = compound: C1CCN(C1)C(=O)NC2=CC=CC(=C2)NC3=NC=C(C(=N3)NCCC4=CN=CN4)Br
Procedure, shortened: as §1

[8] = compound: C1CN(CCC1(CC2=CC=C(C=C2)Cl)N)C3=NC=NC4=C3C=CN4
Procedure, shortened: as §1

IRAK-1-4 Inhibitor I = compound: C1COCCN1CCN2C3=CC=CC=C3N=C2NC(=O)C4=CC(=CC=C4)[N+](=O)[O-] [IRAK-1-4 Inhibitor I]
Procedure, shortened: as §1

ibrutinib = compound: C=CC(=O)N1CCC[C@@H](n2nc(-c3ccc(Oc4ccccc4)cc3)c3c(N)ncnc32)C1 [ibrutinib]
Procedure, shortened: as §1

[9] = compound: CC(=O)c1cnc2ccc(-c3cc(Cl)c(O)c(Cl)c3)nc2c1N[C@H]1CC[C@H](CN(C)C)CC1
Procedure, shortened: as §1

ralimetinib = compound: CC(C)(C)Cn1c(N)nc2ccc(-c3[nH]c(C(C)(C)C)nc3-c3ccc(F)cc3)nc21 [ralimetinib]
Procedure, shortened: as §1

[10] = compound: CC(C)(O)CC(=O)NCCn1ccc2ncnc(Nc3ccc(Oc4cccc(C(F)(F)F)c4)c(Cl)c3)c21
Procedure, shortened: as §1

[11] = compound: CC(C)C1=C2N=C(C=C(N2N=C1)NCC3=CC=CC=C3)NCCCCCCN
Procedure, shortened: as §1

[12] = compound: CC1=C(C(CC(=O)N1)C2=CC=C(C=C2)C(F)(F)F)C(=O)NC3=C(C=C4C(=C3)C=NN4)F
Procedure, shortened: as §1

[13] = compound: CC1=C(C2=C(C=C1)C(=O)C3=CC=CC=C3N2CCCN)C
Procedure, shortened: as §1

[14] = compound: CC1=C(C=C(C=C1)NC(=O)C2=CC(=CC=C2)C(C)(C)C#N)NC3=CC4=C(C=C3)N=CN(C4=O)C
Procedure, shortened: as §1

[15] = compound: CC1=C(C=C(C=C1)NC(=O)C2=CC(=CC=C2)N(C)C)NC(=O)C3=CC=C(C=C3)O
Procedure, shortened: as §1

[16] = compound: CC1=CC=C(C=C1)SC2=C3C=C(SC3=CN=C2)C(=O)N
Procedure, shortened: as §1

Measured: log2 fold change

ZNF217 (UniProt O75362)
Sequence of UniProt O75362 (O75362 whole entry, looked up): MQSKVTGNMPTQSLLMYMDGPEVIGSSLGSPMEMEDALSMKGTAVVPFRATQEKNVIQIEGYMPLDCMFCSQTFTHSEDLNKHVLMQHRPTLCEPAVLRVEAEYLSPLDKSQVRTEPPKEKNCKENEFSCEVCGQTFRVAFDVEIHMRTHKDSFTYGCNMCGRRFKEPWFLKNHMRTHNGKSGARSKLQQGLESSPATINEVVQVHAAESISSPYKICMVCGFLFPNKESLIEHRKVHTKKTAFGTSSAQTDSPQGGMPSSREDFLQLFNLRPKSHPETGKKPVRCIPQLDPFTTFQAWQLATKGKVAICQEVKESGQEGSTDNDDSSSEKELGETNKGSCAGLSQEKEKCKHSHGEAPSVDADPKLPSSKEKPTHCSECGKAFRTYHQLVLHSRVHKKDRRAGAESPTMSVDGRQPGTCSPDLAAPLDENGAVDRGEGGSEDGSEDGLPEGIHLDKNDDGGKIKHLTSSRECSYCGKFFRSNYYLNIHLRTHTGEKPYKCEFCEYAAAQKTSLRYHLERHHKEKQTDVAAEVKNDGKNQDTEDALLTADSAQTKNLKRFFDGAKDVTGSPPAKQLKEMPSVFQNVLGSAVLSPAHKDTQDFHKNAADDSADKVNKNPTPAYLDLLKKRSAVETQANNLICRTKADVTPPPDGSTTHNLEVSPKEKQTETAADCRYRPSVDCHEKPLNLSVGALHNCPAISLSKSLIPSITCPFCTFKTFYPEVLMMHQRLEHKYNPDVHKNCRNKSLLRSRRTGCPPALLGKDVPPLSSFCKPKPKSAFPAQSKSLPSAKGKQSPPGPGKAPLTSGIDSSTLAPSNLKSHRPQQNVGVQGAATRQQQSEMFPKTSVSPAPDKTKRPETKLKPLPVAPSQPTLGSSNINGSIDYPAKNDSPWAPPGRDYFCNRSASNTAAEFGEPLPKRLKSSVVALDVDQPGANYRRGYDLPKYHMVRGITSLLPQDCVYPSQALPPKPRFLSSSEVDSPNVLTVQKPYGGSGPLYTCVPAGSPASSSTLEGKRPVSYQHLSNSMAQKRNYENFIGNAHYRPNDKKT
inactive: erlotinib -0.014 | [1] -0.043 | [2] 0.06 | [3] -0.132 | [4] -0.004 | [5] 0.027 | [6] -0.162 | [7] -0.014 | [8] 0.028 | IRAK-1-4 Inhibitor I 0.007 | ibrutinib -0.033 | [9] 0.053 | ralimetinib 0.017 | [10] -0.014 | [11] -0.061 | [12] -0.005 | [13] -0.022 | [14] 0.002 | [15] 0.025 | [16] -0.031

USP16 (UniProt Q9Y5T5)
inactive: erlotinib -0.002 | [1] -0.01 | [2] -0.01 | [3] -0.002 | [4] 0.011 | [5] 0.036 | [6] -0.016 | [7] -0.028 | [8] -0.005 | IRAK-1-4 Inhibitor I -0.033 | ibrutinib -0.027 | [9] -0.035 | ralimetinib -0.001 | [10] 0.011 | [11] 0.017 | [12] 0 | [13] -0.06 | [14] -0.027 | [15] -0.012 | [16] 0.019

YWHAQ (UniProt P27348)
Sequence of UniProt P27348 (P27348 whole entry, looked up): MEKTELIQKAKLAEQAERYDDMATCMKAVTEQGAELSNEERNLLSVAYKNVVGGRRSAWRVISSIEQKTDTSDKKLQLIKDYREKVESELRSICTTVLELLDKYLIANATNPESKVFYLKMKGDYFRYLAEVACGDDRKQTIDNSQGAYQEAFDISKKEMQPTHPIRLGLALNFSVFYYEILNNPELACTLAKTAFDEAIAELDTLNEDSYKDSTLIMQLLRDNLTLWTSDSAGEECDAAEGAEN
inactive: erlotinib 0.026 | [1] 0.046 | [2] 0.016 | [3] 0.012 | [4] 0.017 | [5] 0.014 | [6] 0.021 | [7] -0.006 | [8] 0.022 | IRAK-1-4 Inhibitor I 0.013 | ibrutinib -0.011 | [9] -0.001 | ralimetinib -0.007 | [10] 0.028 | [11] 0 | [12] -0.054 | [13] 0.007 | [14] -0.001 | [15] 0.01 | [16] 0.01

UNC13D (UniProt Q70J99)
inactive: erlotinib 0.019 | [1] 0.023 | [2] -0.049 | [3] 0.02 | [4] 0.025 | [5] -0.007 | [6] -0.009 | [7] 0.005 | [8] 0.013 | IRAK-1-4 Inhibitor I 0.022 | ibrutinib -0.043 | [9] -0.005 | ralimetinib 0.031 | [10] -0.014 | [11] 0.018 | [12] 0.016 | [13] 0.015 | [14] 0.012 | [15] 0.025 | [16] -0.015

UTP3 (UniProt Q9NQZ2)
Sequence of UniProt Q9NQZ2 (Q9NQZ2 whole entry, looked up): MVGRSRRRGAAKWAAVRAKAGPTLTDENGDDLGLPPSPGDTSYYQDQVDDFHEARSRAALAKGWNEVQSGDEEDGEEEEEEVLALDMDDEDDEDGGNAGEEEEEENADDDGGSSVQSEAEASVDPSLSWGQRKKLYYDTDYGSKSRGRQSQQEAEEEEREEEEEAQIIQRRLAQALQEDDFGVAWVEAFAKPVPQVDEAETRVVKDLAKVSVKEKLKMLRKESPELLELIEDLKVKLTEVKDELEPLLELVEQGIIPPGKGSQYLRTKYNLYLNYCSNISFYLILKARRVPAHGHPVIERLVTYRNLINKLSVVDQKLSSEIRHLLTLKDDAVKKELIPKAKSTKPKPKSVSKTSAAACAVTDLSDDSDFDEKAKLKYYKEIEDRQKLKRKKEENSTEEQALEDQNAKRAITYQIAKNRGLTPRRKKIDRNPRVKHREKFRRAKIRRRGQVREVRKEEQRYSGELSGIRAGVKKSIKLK
inactive: erlotinib -0.051 | [1] -1.41 | [2] -0.088 | [3] -0.063 | [4] -0.039 | [5] -0.018 | [6] 0.021 | [7] -0.067 | [8] -0.09 | IRAK-1-4 Inhibitor I -0.041 | ibrutinib 0.053 | [9] 0.001 | ralimetinib 0.055 | [10] -0.051 | [11] -0.058 | [12] 0.026 | [13] -0.123 | [14] -0.016 | [15] -0.023 | [16] -0.018

VAMP2 (UniProt P63027)
Sequence of UniProt P63027 (P63027 whole entry, looked up): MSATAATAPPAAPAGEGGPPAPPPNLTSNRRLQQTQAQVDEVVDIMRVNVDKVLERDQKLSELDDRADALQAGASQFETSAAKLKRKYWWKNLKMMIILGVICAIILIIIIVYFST
inactive: erlotinib -0.083 | [1] 0.055 | [2] -0.024 | [3] -0.063 | [4] 0.063 | [5] -0.082 | [6] -0.037 | [7] 0.081 | [8] -0.009 | IRAK-1-4 Inhibitor I -0.033 | ibrutinib -0.039 | [9] -0.027 | ralimetinib 0.002 | [10] -0.006 | [11] -0.036 | [12] -0.069 | [13] -0.01 | [14] -0.048 | [15] 0.047 | [16] 0.035

WDR24 (UniProt Q96S15)
Sequence of UniProt Q96S15 (Q96S15 whole entry, looked up): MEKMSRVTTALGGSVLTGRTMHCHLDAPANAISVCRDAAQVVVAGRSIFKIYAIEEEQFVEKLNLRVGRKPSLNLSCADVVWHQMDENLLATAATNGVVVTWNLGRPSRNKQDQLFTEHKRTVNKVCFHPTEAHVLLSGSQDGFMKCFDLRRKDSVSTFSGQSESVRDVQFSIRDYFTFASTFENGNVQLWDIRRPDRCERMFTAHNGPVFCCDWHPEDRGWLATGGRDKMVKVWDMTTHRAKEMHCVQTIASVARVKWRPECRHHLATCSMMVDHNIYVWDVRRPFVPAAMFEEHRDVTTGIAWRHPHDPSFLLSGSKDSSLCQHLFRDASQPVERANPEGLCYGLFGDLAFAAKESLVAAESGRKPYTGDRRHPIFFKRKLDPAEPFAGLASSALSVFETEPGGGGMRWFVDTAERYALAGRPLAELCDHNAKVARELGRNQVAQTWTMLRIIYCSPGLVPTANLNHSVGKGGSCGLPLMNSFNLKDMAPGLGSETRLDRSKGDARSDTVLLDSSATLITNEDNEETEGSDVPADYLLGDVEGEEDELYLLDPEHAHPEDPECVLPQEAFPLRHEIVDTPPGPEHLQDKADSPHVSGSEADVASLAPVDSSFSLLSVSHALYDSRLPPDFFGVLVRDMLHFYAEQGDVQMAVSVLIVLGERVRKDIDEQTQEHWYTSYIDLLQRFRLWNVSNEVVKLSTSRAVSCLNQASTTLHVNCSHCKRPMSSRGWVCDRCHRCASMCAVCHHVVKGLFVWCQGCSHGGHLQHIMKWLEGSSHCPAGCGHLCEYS
inactive: erlotinib 0.023 | [1] 0.014 | [2] 0.029 | [3] -0.042 | [4] -0.018 | [5] 0.058 | [6] -0.012 | [7] -0.034 | [8] -0.007 | IRAK-1-4 Inhibitor I 0.034 | ibrutinib -0.044 | [9] -0.016 | ralimetinib 0.025 | [10] -0.022 | [11] 0.041 | [12] 0.055 | [13] -0.011 | [14] 0.033 | [15] -0.034 | [16] 0.021

VPS28 (UniProt Q9UK41)
inactive: erlotinib 0.707 | [1] -0.039 | [2] 0.004 | [3] -0.005 | [4] 0.041 | [5] 0.028 | [6] -0.036 | [7] -0.006 | [8] -0.018 | IRAK-1-4 Inhibitor I -0.036 | ibrutinib 0.109 | [9] -0.02 | ralimetinib 0.009 | [10] 0.046 | [11] -0.004 | [12] -0.005 | [13] 0.019 | [14] -0.092 | [15] 0.028 | [16] 0.019

VPS35L (UniProt Q7Z3J2)
inactive: erlotinib 0.005 | [1] -0.016 | [2] -0.028 | [3] -0.001 | [4] 0.002 | [5] 0.006 | [6] -0.038 | [7] -0.028 | [8] 0.006 | IRAK-1-4 Inhibitor I 0.04 | ibrutinib 0.011 | [9] 0.023 | ralimetinib -0.003 | [10] -0.032 | [11] 0.003 | [12] 0.007 | [13] 0.018 | [14] -0.021 | [15] 0.009 | [16] -0.005

WRNIP1 (UniProt Q96S55)
Sequence of UniProt Q96S55 (Q96S55 whole entry, looked up): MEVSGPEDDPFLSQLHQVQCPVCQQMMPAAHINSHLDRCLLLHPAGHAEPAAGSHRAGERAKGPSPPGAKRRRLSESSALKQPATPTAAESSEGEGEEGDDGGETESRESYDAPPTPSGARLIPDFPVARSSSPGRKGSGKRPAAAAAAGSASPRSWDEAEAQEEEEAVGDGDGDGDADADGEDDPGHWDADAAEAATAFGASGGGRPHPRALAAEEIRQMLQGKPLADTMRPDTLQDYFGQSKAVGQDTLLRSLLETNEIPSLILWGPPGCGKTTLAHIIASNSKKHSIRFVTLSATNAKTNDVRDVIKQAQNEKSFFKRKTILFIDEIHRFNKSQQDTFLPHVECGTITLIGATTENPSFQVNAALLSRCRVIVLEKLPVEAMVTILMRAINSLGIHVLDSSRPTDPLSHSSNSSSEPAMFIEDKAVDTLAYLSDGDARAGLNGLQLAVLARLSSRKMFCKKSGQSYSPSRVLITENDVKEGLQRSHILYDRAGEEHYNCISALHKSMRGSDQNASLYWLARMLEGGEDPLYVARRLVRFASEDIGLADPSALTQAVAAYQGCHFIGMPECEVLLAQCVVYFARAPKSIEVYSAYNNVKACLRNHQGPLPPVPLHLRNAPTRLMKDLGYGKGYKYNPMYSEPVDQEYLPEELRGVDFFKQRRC
inactive: erlotinib 0.019 | [1] -0.128 | [2] -0.014 | [3] -0.024 | [4] -0.005 | [5] 0.003 | [6] -0.064 | [7] 0.028 | [8] 0.023 | IRAK-1-4 Inhibitor I -0.05 | ibrutinib 0.025 | [9] 0.026 | ralimetinib 0.051 | [10] 0.026 | [11] 0.001 | [12] 0.045 | [13] 0.013 | [14] -0.023 | [15] -0.003 | [16] -0.023

VPS33A (UniProt Q96AX1)
Sequence of UniProt Q96AX1 (Q96AX1 whole entry, looked up): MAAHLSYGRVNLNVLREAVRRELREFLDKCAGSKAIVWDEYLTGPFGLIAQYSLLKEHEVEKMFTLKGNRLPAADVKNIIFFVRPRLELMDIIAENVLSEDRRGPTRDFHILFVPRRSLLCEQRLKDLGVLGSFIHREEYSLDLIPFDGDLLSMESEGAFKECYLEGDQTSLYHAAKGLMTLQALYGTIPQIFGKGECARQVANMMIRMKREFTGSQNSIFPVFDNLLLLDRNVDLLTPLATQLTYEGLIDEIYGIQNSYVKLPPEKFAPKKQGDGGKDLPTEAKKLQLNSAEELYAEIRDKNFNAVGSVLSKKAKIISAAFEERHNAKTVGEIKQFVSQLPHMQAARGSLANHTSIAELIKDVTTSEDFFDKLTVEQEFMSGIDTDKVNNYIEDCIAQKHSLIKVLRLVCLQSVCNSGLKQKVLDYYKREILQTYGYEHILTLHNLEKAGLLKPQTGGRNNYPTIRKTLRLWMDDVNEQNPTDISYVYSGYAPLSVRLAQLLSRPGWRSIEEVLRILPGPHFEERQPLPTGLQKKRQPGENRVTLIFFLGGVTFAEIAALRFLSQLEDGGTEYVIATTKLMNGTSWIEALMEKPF
inactive: erlotinib 0.024 | [1] 0.005 | [2] 0.024 | [3] 0.035 | [4] 0.018 | [5] -0.006 | [6] -0.023 | [7] -0.025 | [8] 0.036 | IRAK-1-4 Inhibitor I 0.015 | ibrutinib 0.024 | [9] -0.01 | ralimetinib 0.039 | [10] 0.005 | [11] -0.003 | [12] 0.008 | [13] 0.013 | [14] 0.013 | [15] 0.043 | [16] -0.032

XPO1 (UniProt O14980)
Sequence of UniProt O14980 (O14980 whole entry, looked up): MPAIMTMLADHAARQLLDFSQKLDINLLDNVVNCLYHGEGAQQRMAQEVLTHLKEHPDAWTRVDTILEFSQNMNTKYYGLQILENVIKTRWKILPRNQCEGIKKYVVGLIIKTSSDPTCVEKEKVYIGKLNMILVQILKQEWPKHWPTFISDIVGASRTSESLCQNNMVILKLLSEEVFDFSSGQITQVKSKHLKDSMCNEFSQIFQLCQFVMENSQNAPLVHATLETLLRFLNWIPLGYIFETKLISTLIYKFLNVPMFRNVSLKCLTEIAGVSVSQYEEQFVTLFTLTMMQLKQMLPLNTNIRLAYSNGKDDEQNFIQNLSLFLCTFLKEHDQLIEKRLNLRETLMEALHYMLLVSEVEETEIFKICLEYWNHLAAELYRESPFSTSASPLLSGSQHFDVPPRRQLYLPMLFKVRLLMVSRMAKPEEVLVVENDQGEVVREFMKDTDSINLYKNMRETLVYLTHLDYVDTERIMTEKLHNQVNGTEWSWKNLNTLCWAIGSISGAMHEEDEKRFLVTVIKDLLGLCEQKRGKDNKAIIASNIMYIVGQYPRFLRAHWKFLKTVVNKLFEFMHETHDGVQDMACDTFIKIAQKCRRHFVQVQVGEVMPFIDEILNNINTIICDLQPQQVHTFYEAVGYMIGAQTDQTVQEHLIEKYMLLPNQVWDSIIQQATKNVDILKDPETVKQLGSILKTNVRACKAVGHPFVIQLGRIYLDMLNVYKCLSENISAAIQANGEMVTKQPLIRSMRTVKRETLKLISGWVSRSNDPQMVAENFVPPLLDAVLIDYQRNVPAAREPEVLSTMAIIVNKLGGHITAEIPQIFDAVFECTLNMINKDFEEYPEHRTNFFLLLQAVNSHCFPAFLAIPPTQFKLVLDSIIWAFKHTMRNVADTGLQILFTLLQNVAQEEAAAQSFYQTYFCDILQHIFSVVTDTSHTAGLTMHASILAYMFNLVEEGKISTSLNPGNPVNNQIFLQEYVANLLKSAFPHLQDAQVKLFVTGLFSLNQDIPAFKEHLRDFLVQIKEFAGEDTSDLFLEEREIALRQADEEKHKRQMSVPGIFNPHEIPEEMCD
inactive: erlotinib 0.021 | [1] 0.025 | [2] -0.015 | [3] 0.017 | [4] 0.026 | [5] -0.031 | [6] -0.045 | [7] -0.005 | [8] 0.033 | IRAK-1-4 Inhibitor I 0.016 | ibrutinib -0.01 | [9] 0.008 | ralimetinib 0.029 | [10] -0.037 | [11] -0.01 | [12] -0.007 | [13] 0.035 | [14] -0.004 | [15] 0.02 | [16] 0.019

ZC2HC1A (UniProt Q96GY0)
inactive: erlotinib 0 | [1] -0.134 | [2] 0.058 | [3] 0.18 | [4] 0.073 | [5] -0.043 | [6] -0.1 | [7] -0.054 | [8] 0.009 | IRAK-1-4 Inhibitor I -0.012 | ibrutinib -0.029 | [9] -0.006 | ralimetinib 0.037 | [10] -0.056 | [11] -0.038 | [12] -0.016 | [13] -0.076 | [14] 0.045 | [15] -0.003 | [16] 0.006

ZMAT2 (UniProt Q96NC0)
inactive: erlotinib 0.025 | [1] -0.037 | [2] 0.025 | [3] -0.023 | [4] -0.026 | [5] 0.023 | [6] 0.055 | [7] -0.007 | [8] -0.048 | IRAK-1-4 Inhibitor I 0.066 | ibrutinib 0.009 | [9] -0.016 | ralimetinib -0.011 | [10] 0.013 | [11] 0.035 | [12] -0.004 | [13] -0.021 | [14] 0.032 | [15] -0.028 | [16] -0.022

YDJC (UniProt A8MPS7)
inactive: erlotinib -0.083 | [1] 0.036 | [2] -0.011 | [3] -0.012 | [4] -0.01 | [5] 0.029 | [6] -0.065 | [7] -0.034 | [8] 0.029 | IRAK-1-4 Inhibitor I -0.023 | ibrutinib 0.024 | [9] 0.023 | ralimetinib -0.015 | [10] -0.064 | [11] -0.028 | [12] 0.052 | [13] -0.034 | [14] 0.011 | [15] 0.022 | [16] 0.021

XPOT (UniProt F5GYW6)
inactive: [9] -0.027 | [16] 0.041

ZNF652 (UniProt Q9Y2D9)
inactive: [14] 0.042

UNKL (UniProt E9PDK2)
inactive: [1] -0.088 | [3] 0.166 | [4] 0.061 | [6] -0.122 | [7] 0.155 | [8] 0.156 | ibrutinib -0.191 | [13] -0.086 | [14] 0.025
